In PubChem BioAssay (NCI):
This is part of a sample that, as a whole, favours compounds with a hit. Of some 83,000 tested, about 20% had one in any assay.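 Cells were grown in 96-well plates and exposed to the test compound at a single concentration for 48 hours; results are reported as percent growth, with values below 10 considered active.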 Calls of active or inactive are those of the source.

These compounds were tested on T-47D breast (assay: NCI-60 one-dose screen, 48 h (100 = growth as untreated, 0 = no growth, -100 = all killed)). Conditions: 10 µM unless noted.

SMILES	growth
Cc1ccc(S(=O)(=O)c2nc(S(=O)(=O)c3ccc(C)cc3)c(N3CCC(O)CC3)s2)cc1	60.1% (inactive)
Cc1sc2c(c1C)C(c1ccc(Cl)cc1)=N[C@@H](CC(=O)NCCCCCNC(=O)COc1ccc(C3CCC(=O)NC3=O)cc1)c1nnc(C)n1-2 (some centres not stated)	-10.6% (active)
COc1ccc2c(c1)C(=N/N=C(\C)c1ccc(OC)c(S(N)(=O)=O)c1)C(=O)N2	87% (inactive)
COc1cc2oc(-c3cccc(C(=O)Nc4ccc(Cl)cc4)c3)cc(=O)c2c(OCCNC(=O)[C@H](CCC(=O)OC(C)(C)C)NC(=O)OC(C)(C)C)c1OC	78.7% (inactive)
COc1ccc(-c2nc3cc(C)ccc3n2CC(=O)N=Nc2c(O)[nH]c3ccc(Cl)cc23)cc1	2.44% (active)
C=CC[N+](C)(C)CCn1c2ccccc2c2nc3cc(C)c(C)cc3nc21	99.9% (inactive)
O=C(c1ccc(OCCN2CCOCC2)cc1)C1[C@H](c2ccc(Cl)cc2)[C@@H](c2ccccc2)NC12C(=O)Nc1ccc(Br)cc12 (some centres not stated)	26.3% (inactive)
N#Cc1c(-c2ccc(Br)cc2)nc2n[nH]c(-c3ccc(Br)cc3)c2c1-c1ccc(F)cc1	74.6% (inactive)
Cc1ccccc1[C@H]1C(C(=O)c2ccc(Cl)cc2)C2(N[C@@H]1c1ccccc1)C(=O)Nc1ccc(Cl)cc12 (some centres not stated)	13% (inactive)
COc1cc(C2CC(c3cc(OC)c(OC)c(OC)c3)=NN2C(C)=O)ccc1OCc1ccccc1 (configuration not stated)	2.7% (active)
Cc1cccc(NC(=O)[C@]23CCC(C)(C)CC2C2=CCC4[C@@]5(C)C[C@@H](O)[C@H](O)[C@@](C)(CO)C5CC[C@@]4(C)[C@]2(C)CC3)c1 (some centres not stated)	13.5% (inactive)
CC12CC[C@@H]3[C@]4(C)COC(c5cn[nH]c5-c5ccc(Cl)cc5)O[C@@H]4CC[C@@]3(C)[C@@H]1CC(C1=CCOC1=O)O2 (some centres not stated)	6.42% (active)
S=c1c2ccccc2nc2n1CCc1c-2[nH]c2ccccc12	37.2% (inactive)
CCCCSc1nc(NCCc2c[nH]c3ccccc23)c(C#N)c(-c2ccccc2)n1	-0.0859% (active)
CC(C)c1sc(NC(=O)c2cc(NC(=O)c3cc(NC(=O)c4cscn4)cn3C)cn2C)nc1C(=O)NCCCN(C)C	13% (inactive)
CC(=O)Nc1ccc(-n2cnc3ccc(-c4ccc(O)cc4)cc32)cc1	47.9% (inactive)

SMILES	growth
Cc1ccc(NCC(=O)Cn2cc(COc3ccc(C=Nc4cnc5ccccc5c4)cc3)nn2)cc1	105% (inactive)
Cc1ccc([C@H]2C(C(=O)c3ccc(Cl)cc3)C3(N[C@@H]2c2ccccc2)C(=O)Nc2ccc(Br)cc23)cc1 (some centres not stated)	41.1% (inactive)
Cn1cc(-c2nnc(N)nc2-c2c[nH]c3ccc(Br)cc23)c2cc(Br)cnc21	47.7% (inactive)
O=C(c1ccccc1)c1ccc2nc(-c3ccc(F)cc3)[nH]c2c1	47.5% (inactive)
COc1ccc(-c2nc(SCC(C)C)nc(NCCc3c[nH]c4ccccc34)c2C#N)cc1	22.6% (inactive)
S=C(Nc1ccccc1)Nc1ccc(OCc2nc3ccccc3[nH]2)cc1	36.1% (inactive)
O=C(/C=C/Nc1ccc(Cl)cc1)c1ccc2c(c1)Nc1ccccc1S2	62.1% (inactive)
COc1ccc(C(=O)/C=C/c2ccc(OCc3ccc(F)cc3)c(OC)c2)cc1OC	26.8% (inactive)
COc1c(F)ccc(C(=O)Nc2ccc3nc(NC(=O)C4CCCN(S(=O)(=O)c5cccc(C(F)(F)F)c5)C4)sc3c2)c1F (configuration not stated)	48.4% (inactive)
Cn1cc(-c2cc(N)n3nc(-c4c[nH]c5ccccc45)cc3n2)c2cccnc21	22.2% (inactive)
Cc1ccc(C(=O)CSc2nc3ccc(C)cc3c(=O)n2-c2ccc(F)cc2)cc1	52.5% (inactive)
O=C(NNc1ccccc1)n1c(=O)c2ccccc2c(=O)n1-c1ccccc1	87.9% (inactive)
Cc1nc(Nc2ccccn2)sc1C(=O)CC(SCC(=O)Nc1ccc(Cl)cc1)c1ccccc1F (configuration not stated)	-7.28% (active)
O=c1onc(-c2cc3ccccc3nc2Cl)n1-c1cccc2ccccc12	3.09% (active)
N#Cc1c(-c2cccc(Cl)c2Cl)cc(-c2c[nH]c3ccccc23)[nH]c1=O	63.4% (inactive)
CC(=O)OC[C@@]1(C)C2CC[C@]3(C)C(CC=C4C5CC(C)(C)CC[C@]5(C(=O)Nc5ccc(Br)cc5)CC[C@]43C)[C@@]2(C)C[C@@H](OC(C)=O)[C@@H]1OC(C)=O (some centres not stated)	16.5% (inactive)
